Where two headings read alike, the source gives them in different places.
Columns and labels:
[1] = tested on: T1, MLK1; conditions: concentration: 1 μM, replicates: in singlicate; n = 1
T1 construct: gene MAP3K9

[2] = tested on: MLK2; conditions: concentration: 1 μM, replicates: in singlicate; n = 1
[3] = tested on: MLK3; conditions: concentration: 1 μM, replicates: in singlicate; n = 1
[4] = tested on: MRCKA; conditions: n = 1
[5] = tested on: T2, MRCKB; conditions: concentration: 1 μM, replicates: in singlicate; n = 1
T2 construct: gene CDC42BPB

[6] = tested on: MST1R; conditions: concentration: 1 μM, replicates: in singlicate; n = 1
[7] = tested on: T3, MST1; conditions: concentration: 1 μM, replicates: in singlicate; n = 1
T3 construct: gene STK4

[8] = tested on: T4, MST2; conditions: concentration: 1 μM, replicates: in singlicate; n = 1
T4 construct: gene STK3

[9] = tested on: T5, MST3; conditions: concentration: 1 μM, replicates: in singlicate; n = 1
T5 construct: gene STK24

[10] = tested on: MST4; conditions: concentration: 1 μM, replicates: in singlicate; n = 1
[11] = concentration: 1 μM, replicates: in singlicate
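Also: KINOMEscan kinase panel screen.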

Row | Structure (SMILES) | %Inh [1] [%] | %Inh [2] [%] | %Inh [3] [%] | %Inh [4, 11] [%] | %Inh [5] [%] | %Inh [6] [%] | %Inh [7] [%] | %Inh [8] [%] | %Inh [9] [%] | %Inh [10] [%] | %Inh ([4]; 1 µM) [%]
1 | Cl.Cl.NCC(NCc1ccc(-c2ccnc3[nH]ccc23)s1)c1ccccc1 (centres unmarked) [GSK1321565] | 0 | 0 | 7 | 23 | 64 | 12 | 0 | 48 | 0 | 0 | 
2 | c1ccc(-c2n[nH]cc2Nc2ccnc3ccccc23)nc1 [GW694077] | 11 | 0 | 0 | 18 | 0 | 12 | 0 | 0 | 0 | 0 | 
3 | COc1cc(Nc2nccc(N3CCC(NC(=O)Nc4cccc(C(C)=O)c4)C3)n2)cc(OC)c1OC (centres unmarked) [GSK1379753] | 48 | 0 | 45 | 18 | 0 | 36 | 89 | 31 | 2 | 0 | 
4 | c1ccc(-c2cnc3nccnn23)cc1 [AH20685] | 0 | 0 | 0 | 0 | 0 | 38 | 5 | 0 | 0 | 0 | 
5 | CN1CCN(Cc2cccc(-c3ccc4c(Nc5ccc(Oc6ccccc6)cc5)ccnc4c3)c2)CC1 [GW578342] | 4 | 5 | 4 | 0 | 0 | 35 | 12 | 0 | 3 | 0 | 
6 | C[C@@H]1CC[C@@H](C(=O)Nc2ccccc2)CN1c1cc(-c2ccc3c(N)n[nH]c3c2)nc(N)n1 [GSK2286062] | 7 | 0 | 13 | 0 | 0 | 26 | 0 | 0 | 11 | 0 | 
7 | Nc1n[nH]c2cnc(-c3ccccc3)cc12 [SB-642124] | 0 | 0 | 0 | 16 | 3 | 37 | 4 | 8 | 0 | 5 | 
8 | Cl.NC(=O)c1cccc(Nc2nccc(Nc3ccc(Oc4c(Cl)cccc4Cl)c(Cl)c3)n2)c1 [GW659009] | 0 | 0 | 0 | 0 | 0 | 3 | 75 | 11 | 0 | 0 | 
9 | CCn1c(-c2nonc2N)nc2c(C#CC(C)(C)O)ncc(OCCCCN)c21.O=C(O)C(F)(F)F.O=C(O)C(F)(F)F [GSK507274] | 0 | 0 | 0 |  | 5 | 33 | 3 | 0 | 0 | 2 | 17
10 | Cc1ccc(C)c(NC(=O)NC2CCN(c3ccnc(Nc4ccc(F)cc4)n3)C2)c1 (centres unmarked) [GSK1379720] | 0 | 0 | 0 | 11 | 6 | 38 | 0 | 0 | 0 | 0 | 
11 | COc1ccc(-c2coc3ccc(-c4nnc(SCc5ccc(OC)c(C(F)(F)F)c5)o4)cc23)cc1 | 14 | 0 | 0 | 0 | 0 | 0 | 32 | 11 | 17 | 0 | 
12 | Cc1cccc(NC(=O)Nc2ccc(Oc3ncnc4ccn(C)c34)cc2)c1 | 2 | 0 | 0 | 0 | 0 | 7 | 14 | 0 | 0 | 0 | 
13 | CSc1cccc2c(-c3ccncn3)c(-c3ccc(F)cc3)nn12 [GW514786] | 14 | 19 | 12 | 25 | 14 | 18 | 5 | 14 | 5 | 6 | 
14 | COc1cccc(C(=O)Nc2cccc(Oc3ccc4nc(NC(=O)C5CC5)cn4n3)c2)c1 | 8 | 0 | 2 | 21 | 0 | 17 | 9 | 0 | 15 | 0 | 
15 | Clc1ccc(-c2nn3ncccc3c2-c2ccnc(Nc3ccc4c(c3)OCCO4)n2)cc1 [GW829116] | 0 | 16 | 0 | 34 | 0 | 0 | 0 | 9 | 0 | 0 | 
16 | O=C(Nc1ccccc1F)NC1CCN(c2ccnc(Nc3ccc(F)cc3)n2)CC1 [GSK1379800] | 0 | 0 | 0 | 35 | 0 | 33 | 1 | 2 | 0 | 5 | 

Row | Structure (SMILES) | %Inh [1] [%] | %Inh [2] [%] | %Inh [3] [%] | %Inh [4, 11] [%] | %Inh [5] [%] | %Inh [6] [%] | %Inh [7] [%] | %Inh [8] [%] | %Inh [9] [%] | %Inh [10] [%] | %Inh ([4]; 1 µM) [%]
17 | Cn1cc(-c2ccc3c(c2)CCN3C(=O)Cc2cccc(Cl)c2)c2c(N)ncnc21 [GSK2606590] | 70 | 77 | 73 | 0 | 0 | 38 | 97.2 | 0 | 17 | 19 | 
18 | O=C(Nc1cccc(-c2nn3ccccc3c2-c2ccnc(Nc3cccc(C(F)(F)F)c3)n2)c1)c1c(F)cccc1F [GSK292658] | 0 | 0 | 0 | 4 | 4 | 0 | 11 | 0 | 0 | 3 | 
19 | COc1cccc(NC(=O)NC2CCN(c3ccnc(Nc4cc(OC)c(OC)c(OC)c4)n3)C2)c1 (centres unmarked) [GSK1379763] | 48 | 0 | 38 | 11 | 60 | 31 | 0 | 3 | 0 | 0 | 
20 | O=C(Nc1cccc(-c2nn3ccccc3c2-c2ccnc(Nc3cccc(F)c3)n2)c1)c1c(F)ccc(F)c1Cl [GSK357952] | 0 | 31 | 39 | 9 | 1 | 50 | 25 | 0 | 4 | 0 | 
21 | O=C(Nc1cccc(Oc2ccc3nc(NC(=O)C4CC4)cn3n2)c1)c1ccccc1C(F)(F)F | 6 | 4 | 0 | 24 | 0 | 23 | 10 | 18 | 0 | 0 | 
22 | COc1ccc(Nc2nccc(NCCNC(=O)c3cc4ccccc4s3)n2)cc1 [GSK1379896] | 0 | 0 | 14 | 21 | 6 | 40 | 0 | 24 | 0 | 0 | 
23 | Cl.c1ccc(-c2ccc3c(Nc4ccc5[nH]ncc5c4)ccnc3c2)nc1 [GW440137] | 0 | 27 | 11 | 9 | 0 | 43 | 0 | 28 | 0 | 3 | 
24 | COC(=O)Nc1nc2cc(Oc3ccc(NC(=O)Nc4cc(C(F)(F)F)ccc4F)cn3)ccc2[nH]1.Cl.Cl [GW681170] | 12 | 0 | 10 | 16 | 0 | 17 | 0 | 0 | 0 | 0 | 
25 | Cl.c1ccc(-c2ccc3c(Nc4ccc5[nH]ccc5c4)ccnc3c2)nc1 [GW440138] | 0 | 0 | 0 | 6 | 0 | 35 | 0 | 0 | 9 | 0 | 
26 | CC(C)(C)c1ccc2nccc(Nc3cccc(O)c3)c2c1 [GW856795] | 0 | 3 | 0 | 0 | 0 | 32 | 0 | 18 | 0 | 0 | 
27 | COc1cc(Nc2ncc3c(C)nc(-c4cc5ccccc5[nH]4)n3n2)cc(OC)c1OC [GW869516] | 93.8 | 89 | 87 | 4 | 7 | 0 | 0 | 29 | 0 | 0 | 
28 | CNC(=O)c1ccccc1Nc1nc(Nc2ccc(N3CCOCC3)cc2)ncc1Cl.Cl [GSK1576028] | 97.6 | 82 | 86 | 6 | 0 | 92.9 | 99.1 | 97.5 | 61 | 85 | 
29 | COc1ccc(CNC(=O)NC2CCN(c3ccnc(Nc4ccc(F)cc4)n3)CC2)cc1 [GSK1379788] | 0 | 0 | 0 | 19 | 0 | 35 | 3 | 0 | 0 | 0 | 
30 | Cc1occc1-c1ncc(OC[C@@H](N)Cc2c[nH]c3ccccc23)cc1-c1ccc2[nH]nc(C)c2c1.O=C(O)C(F)(F)F [GSK682037] | 12 | 0 | 28 | 38 | 72 | 41 | 71 | 90 | 55 | 85 | 
31 | Nc1ncc(-c2ccc3nccc(-c4ccncc4)c3c2)cc1S(=O)(=O)N1CCOCC1 [GSK1627798] | 6 | 0 | 0 | 0 | 0 | 11 | 7 | 0 | 4 | 0 | 
32 | COc1ccc(Nc2nccc(N3CCC(NC(=O)Nc4cccc(OC)c4)C3)n2)cc1 (centres unmarked) [GSK1379742] | 0 | 0 | 25 | 11 | 0 | 9 | 0 | 31 | 0 | 0 | 

Source: article PMC5540273 (PLoS ONE, 2017)
